In PubChem BioAssay (EPA / NIEHS):
Values joined by “and” are separate entries in the source; they are usually repeats but may differ in a detail not shown here. Equal entries are not always repeated. Records with an inconclusive call do not appear. Active and inactive are the calls of the source. Rule for the calls: active = hit-call score of the fitted dose curve at least 0.9, where 1 is the maximum; inconclusive = response in the unintended direction; inactive = score below 0.9.

What follows are compounds tested against human Adrenergic, Alpha 2c Receptor (Adra2C), ADRA2C (gene 152) (UniProt P18825) (assay: NVS_GPCR_hAdra2C: NovaScreen (NVS) G Protein-Coupled Receptor Assay for human Adrenergic, Alpha 2c Receptor (Adra2C) (AID 2283259)).
Experimental: NVS_GPCR_hAdra2C is a biochemical, single-readout assay that uses extracted gene-proteins from SF9 in a cell-free assay. Measurements were taken 1 hour after chemical dosing in a 96-well plate.NVS_GPCR_hAdra2C is one of one assay component(s) measured or calculated from the NVS_GPCR_hAdra2C assay. It is designed to make measurements of radioligand binding, a form of binding reporter, as detected with scintillation counting signals by Filter-based radiodetection technology.Data from the assay component NVS_GPCR_hAdra2C was analyzed into 1 assay endpoint. This assay endpoint, NVS_GPCR_hAdra2C, was analyzed in the positive analysis fitting direction relative to DMSO as the negative control and baseline of activity. Using a type of binding reporter, loss-of-signal activity can be used to understand changes in the binding as they relate to the gene ADRA2C. Furthermore, this assay endpoint can be referred to as a primary readout, because the performed assay has only produced 1 assay endpoint. To generalize the intended target to other relatable targets, this assay endpoint is annotated to the gpcr intended target family, where the subfamily is rhodopsin-like receptor.
Binding assays used specific radioligands (tritiated, iodinated) with non-radioactive competitive displacement ligands in agonist or antagonist protocols (as indicated) and various reference compounds and inhibitors to titrate specific binding to receptors and transporters. Most enzyme assays (CYPs, kinases, phosphatases, proteases, HDACs) used recombinant protein and specific substrates (fluorescence mostly, some colorimetric and radioactive) and inhibitors, followed by a biochemical separation of substrate and product. All assays for the biochemical HTS were initially run in duplicate at a single concentration (10 uM for CYP450 assays and 25 uM for all others). […] Each assay was run with positive and negative controls, and concurrent controls on every plate. The follow-up (secondary) screen tested active chemical-pairs in concentration series, as well as a few additional assays not tested in the primary screen, some selected negative inactives, and several cases re-run in the concentration series for confirmatory purposes.

Chain of human Adrenergic, Alpha 2c Receptor (Adra2C), ADRA2C (gene 152) (P18825 whole entry, looked up): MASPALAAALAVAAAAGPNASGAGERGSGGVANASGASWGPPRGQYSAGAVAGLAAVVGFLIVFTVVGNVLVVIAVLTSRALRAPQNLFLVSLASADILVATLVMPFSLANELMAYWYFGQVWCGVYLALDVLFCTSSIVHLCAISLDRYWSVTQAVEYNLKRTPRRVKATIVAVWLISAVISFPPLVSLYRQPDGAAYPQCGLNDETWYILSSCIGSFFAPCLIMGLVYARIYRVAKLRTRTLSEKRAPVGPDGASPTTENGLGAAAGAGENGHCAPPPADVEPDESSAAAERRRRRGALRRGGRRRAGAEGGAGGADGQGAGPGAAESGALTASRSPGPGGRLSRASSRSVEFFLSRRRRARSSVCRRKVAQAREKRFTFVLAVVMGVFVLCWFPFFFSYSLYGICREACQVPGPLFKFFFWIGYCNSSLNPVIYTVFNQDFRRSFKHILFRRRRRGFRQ

AC50, active:
Cc1occc1C(=O)Nc1ccc(C(=O)N2CCC(F)(F)/C(=C\C(=O)N3CCC(N4CCCCC4)CC3)c3ccccc32)cc1 1.03 µM
CCN(Cc1cccnc1)C(=O)c1cccc(Cl)c1[C@]1(C)C(=O)N(Cc2ccc(OC)cc2OC)c2ccc(Cl)cc21 2.22 µM
CN(C)c1ccc(C(=C2C=CC(=[N+](C)C)C=C2)c2ccc(N(C)C)cc2)cc1 1.79 µM
CCOC(=O)O[C@H](C)OC(=O)c1ccc2c(c1)cc(C(=O)NC1CCN(C(C)C)CC1)n2Cc1cc(-c2ccc(Cl)s2)on1 2.01 µM
Cc1cc(F)ccc1-c1cc(N2CC[C@@H](O)[C@H]2CO)ncc1N(C)C(=O)C(C)(C)c1cc(C(F)(F)F)cc(C(F)(F)F)c1 5.39 µM
CCCCCCCCOC(=O)c1cc(O)c(O)c(O)c1 11.8 µM
O=C1c2ccccc2C(=O)N1CCc1noc(-c2ccc(CN3CCCCCC3)s2)n1 1.08 µM
CC/C(=C(/CC)c1ccc(O)cc1)c1ccc(O)cc1 19.2 µM and 25 µM and 5.86 µM
NCc1cccc(C2CCN(C(=O)c3ccc(C#Cc4ccccc4F)o3)CC2)c1 4.51 µM
Clc1cc(Cl)c2c(c1)N=C1CCCCCN1C2 5.73 µM
CCN(CC)C(=O)c1cc(S(=O)(=O)Cc2ccccc2)c(N2CCC(c3ccccc3)CC2)cc1N(CC)CCN(C)C 9.22 µM
CN(C)C(=O)C1(N2CCCCC2)CCN(CC[C@@]2(c3ccc(Cl)c(Cl)c3)CN(C(=O)c3ccccc3)CCO2)CC1 12.1 µM
COc1ccc2cc(S(=O)(=O)N[C@H](CC(=O)N[C@H](Cc3ccc(CN4[C@H](C)CCC[C@@H]4C)cc3)C(=O)N(C)C(C)C)c3ccc4c(c3)OCO4)ccc2c1 5.22 µM
COc1cc(C(=O)NC2CCN(C)CC2)ccc1Nc1ncc2c(n1)N(C1CCCC1)CC(F)(F)C(=O)N2C 6.01 µM
